# The supplement of paper PMC10338343
# ± gives the standard deviation.
# Legend:
# [1] = system: MILI (PIWIL2) piRISC loaded with piRNA #1 (26 nt); test: pre-steady-state target cleavage rate (min^-1); guide: piRNA #1 5'p-UGAGGUAGUAGGUUGUAUAGUAUCCA; higher = faster piRNA-guided slicing of the target; conditions: auxiliary factor: 500 nM mouse GTSF1;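 note: 1 nM active piRISC with 0.1 nM target library at 33 °C single turnover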
# How it was run: (§1)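 Three pooled Cleave-'n-Seq trials supplied the data, with k3 capped at 0.0001 min^-1. In each, […] transcribed, DNA-blocked target RNA library and 1 nM active affinity-purified piRISC with one synthetic guide reacted in HEPES–potassium acetate buffer at 33 °C for 0–8 or 0–960 min, with or without 500 nM GTSF1 partner protein. Uncleaved targets were sequenced and normalised to depth and to weakly complementary targets. A burst-and-steady-state fit provided the pre-steady-state cleavage rate.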
# [2] = system: EfPiwi piRISC loaded with piRNA #1 (26 nt); test: pre-steady-state target cleavage rate (min^-1); auxiliary factor: 500 nM Ephydatia muelleri Gtsf1; guide: piRNA #1 5'p-UGAGGUAGUAGGUUGUAUAGUAUCCA; MIWI and MILI are mouse PIWI proteins and EfPiwi is from a freshwater sponge; tags in brackets are library labels; higher = faster piRNA-guided slicing of the target
# How it was run: as §1
Sequence,pre-steady-state target cleavage rate [1],pre-steady-state target cleavage rate [2]
GGAGAGGAAACUAUACAACCUACUAGCUCA,0.0535 ± 0.019,0.00276 ± 0.0019
GGAGACCUAUGUUAUACAACCUACUACCUCA,0.104 ± 0.01,0.0122 ± 0.0063
GGAGACCAAACAAUACAACCUACUACCUCA,0.0678 ± 0.024,0.00594 ± 0.0054
GGAGAGCAUACUAUACAACCAACUACCUCA,0.00634 ± 0.0024,0.00434 ± 0.0022
GGAGACCAUACUAUACAACGUAGUACCUCA,0.0119 ± 0.0033,0.00264 ± 0.0023
GGAGACGAUACUAUACAACCUACUUACCUCA,0.169 ± 0.014,0.0069 ± 0.0023
GGAGACCAAACUAUACAACCUACUUCCUCA,0.0841 ± 0.035,0.00317 ± 0.0029
GGAGACGAUACUAUACAACCUAGUUCCUCA,0.00516 ± 0.0038,0.00305 ± 0.0018
GGAGUGGAUGACUAUACAACCUACUACCUCA,0.0838 ± 0.019,0.00475 ± 0.0037
GGAGACCUUACCAUACAACCUACUACCUCA,0.134 ± 0.02,0.0112 ± 0.0056
GGAGACGAUACUAUACAACCUUCAACCUCA,0.00736 ± 0.0019,0.00247 ± 0.0013
GGAGACCUUACUGUACAACCUACUACCUCA,0.163 ± 0.029,0.0146 ± 0.0073
GGAGAGGAUACUAAACAAGCUACUACCUCA,0.165 ± 0.014,0.00412 ± 0.0017
GGAGAGGAUACUAAACAUCCUACUACCUCA,0.276 ± 0.022,0.00524 ± 0.0024
GGAGAGGAUACUAUACAAGCUACUACCUCA,0.143 ± 0.014,0.00667 ± 0.003
GGAGACCUAUGAUAUGUUGCUACUACCUA,< 0.0001,< 0.0001
GGAGAGAGAUACUAUACAACCUACUACCUCA,0.201 ± 0.013,0.159 ± 0.057
GGAGAGGAUACUAUACAUCCUUCUACCUCA,0.0216 ± 0.0041,0.00362 ± 0.0026
GGAGACCUAUCUAUGACAACCUACUACCUCA,0.0545 ± 0.0096,0.00594 ± 0.0037
GGAGUGGAUUGUAUACAACCUACUACCUCA,0.151 ± 0.0098,0.00594 ± 0.0037

Sequence,pre-steady-state target cleavage rate [1],pre-steady-state target cleavage rate [2]
GGAGUGGAUACUAUACAACCUACUACCUCC [g2:g26:cont:t1C],0.188 ± 0.0099,0.105 ± 0.037
GGAGACGAUACUAUACUUCCUACUACCUCA,0.242 ± 0.016,0.0109 ± 0.0064
GGAGAGGAUACAUAACAACCUACUACCUCA,0.123 ± 0.011,0.00445 ± 0.004
GGAGACCAUACUAUACAACCUACUGCCUCA,0.139 ± 0.015,0.00606 ± 0.0025
GGAGUGGAUACUAUACAACCUACUCCCUCA,0.0191 ± 0.0045,0.00426 ± 0.0017
GGAGACCAUACUAUACAACCUACCUACCUCA,0.129 ± 0.017,0.00424 ± 0.0022
GGAGACCAGACUAUACAACCUACUACCUCA,0.193 ± 0.06,0.00856 ± 0.0055
GGAGAGGAAACAAUACAACCUACUACCUCA,0.186 ± 0.018,0.00675 ± 0.004
GGAGUCCUUACUAUACAACCUACUACCUCA,0.174 ± 0.011,0.0555 ± 0.021
GGAGAGGAUCUAUACAACCUACUACCUCA,0.171 ± 0.013,0.00612 ± 0.0048
GGAGACGAUACUAUACAAUCUACUACCUCA,0.131 ± 0.0093,0.00912 ± 0.0039
GGAGACGAUACUACUACAACCUACUACCUCA,0.193 ± 0.015,0.0327 ± 0.012
GGAGUGGAAACUAUACAACCUACUACCACA,0.129 ± 0.018,0.00336 ± 0.0029
GGAGUGGAUACUAUACAACGUUCUACCUCA,0.00599 ± 0.0017,0.00461 ± 0.0022
GGAGAGGAUACUAUACAACCUACUACCUGA,0.0731 ± 0.011,0.00647 ± 0.0028
GGAGACCAUACGAUACAACCUACUACCUCA,0.255 ± 0.028,0.00769 ± 0.0035
GGAGUGGAUACUAUACAACCUACUACCUCU [g2:g26:cont:t1U],0.231 ± 0.019,1.05 ± 0.27
GGAGACCAUACUAUACAACCUACUUCCUCA,0.114 ± 0.018,0.00455 ± 0.002
GGAGUGGAUACUAUACAACCUAAUACCUCA,0.0398 ± 0.0071,0.00389 ± 0.0016
GGAGUGGAUACUAUUCAACCUACUACCUCA,0.179 ± 0.0081,0.0119 ± 0.0052

Sequence,pre-steady-state target cleavage rate [1],pre-steady-state target cleavage rate [2]
GGAGACGAUACUAAACUACCUACUACCUCA,0.24 ± 0.018,0.00228 ± 0.0021
GGAGACCAUACUAUACAACGUACUAGCUCA,0.00786 ± 0.0034,0.00358 ± 0.0035
GGAGACCAUACUAUACAACGUACUACCACA,0.0309 ± 0.0064,0.00321 ± 0.0029
GGAGACGAUACUAUACAAGCUACUACCACA,0.311 ± 0.016,0.00387 ± 0.0017
GGAGACCAAAGUAUACAACCUACUACCUCA,0.0438 ± 0.0093,0.0166 ± 0.0082
GGAGACCAUACUAUACAACCUACAUCCUCA,0.1 ± 0.014,0.00325 ± 0.0028
GGAGACGAUACUAUACACCCUACUACCUCA,0.081 ± 0.0091,0.011 ± 0.0045
GGAGAGGAUACUAUACAACCUACUACCCUCA,0.11 ± 0.017,0.00508 ± 0.0022
GGAGACCUUACUAUACAACCUACUACCUCCA,0.133 ± 0.014,0.00652 ± 0.0028
GGAGACCUAUCUAUGCAACCUACUACCUCA,0.122 ± 0.014,0.00656 ± 0.0037
GGAGACGAUACUAUACAACCUACGUACCUCA,0.108 ± 0.013,0.00418 ± 0.0019
GGAGACGAUACUAUACAACCAAGUACCUCA,0.00441 ± 0.0027,0.00215 ± 0.0019
GGAGACGUUACUAUACAACCUACUACCACA,0.191 ± 0.016,0.00242 ± 0.0022
GGAGACGAUACUAUACAACCUACUACCUUA,0.228 ± 0.027,0.224 ± 0.068
GGAGAGGAUACCUAUACAACCUACUACCUCA,0.123 ± 0.027,0.0826 ± 0.033
GGAGAGGAUACUAUACAACCUACCUACCUCA,0.142 ± 0.013,0.00412 ± 0.0014
GGAGUGGAUACUAUACAAGCUACUACCUCA,0.233 ± 0.013,0.008 ± 0.0032
GGAGAGGUUACUAUACAACGUACUACCUCA,0.00751 ± 0.0028,0.00457 ± 0.0015
GGAGACCUUACAUUACAACCUACUACCUCA,0.0294 ± 0.0055,0.00334 ± 0.0033
GGAGACCUUAACUAUACAACCUACUACCUCA,0.138 ± 0.01,0.113 ± 0.039
